Screening results as filed in PubChem.
KDM4E inh: qHTS Assay for Inhibitors of Human Jumonji Domain Containing 2E (JMJD2E). actives 1.6% (n = 230,000). Potency, µM (doses to about 57.1 µM), hits mostly inhibitors. AID 2147, 2009. JMJD2E catalytic domain, FDH-coupled NADH fluorescence (FDH is formaldehyde dehydrogenase); note: nearly all actives have a fitted effect of over 50% in size
Target sequence (B2RXH2 1-337 limits assumed): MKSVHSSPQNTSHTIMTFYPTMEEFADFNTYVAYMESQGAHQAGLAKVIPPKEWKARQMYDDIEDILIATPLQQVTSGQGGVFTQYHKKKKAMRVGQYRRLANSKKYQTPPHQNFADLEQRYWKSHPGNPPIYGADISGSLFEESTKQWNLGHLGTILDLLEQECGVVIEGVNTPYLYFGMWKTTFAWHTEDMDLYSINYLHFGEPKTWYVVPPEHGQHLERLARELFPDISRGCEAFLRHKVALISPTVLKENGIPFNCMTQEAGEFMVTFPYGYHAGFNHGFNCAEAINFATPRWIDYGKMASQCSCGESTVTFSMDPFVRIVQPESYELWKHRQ
CtBP-E1A inh: qHTS Assay for Inhibitors of the CtBP/E1A Interaction. AlphaScreen GST-E1A/His-CtBP binding, 1536-well; stronger effect = lower value. activity change, % (test concentration not listed). actives 0.49% (n = 340,000)
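Homogeneous bead-based format: GST-tagged E1A captured on glutathione donor beads, His-tagged CtBP on nickel acceptor beads; compounds precede bead addition by 2 h at 37 °C.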
KCNH2 3.1 block: qHTS for Inhibitors of KCHN2 3.1: Mutant qHTS; actives 0.95% (n = 340,000); activity change, % (tested at about 1.8 µM); U2OS KCNH2 3.1, thallium flux FluxOr; stronger effect = lower value; AID 720553, 2013;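 active = maximum activity change below -70%; inconclusive = maximum activity change from -70% to -50%; inactive = maximum activity change above -50%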;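 note: thallium influx rate constant from kinetic fluorescence after stimulation buffer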
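U2OS cells transduced with KCNH2 3.1 mutant virus (1.77 x 10^8 /mL, 4 h), plated overnight at 37 C, loaded 45 min with FluxOr dye plus Red40 quencher. Thallium flux rate constant from kinetic reads after stimulation buffer, normalised to controls.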
Six1-Eya2 inh: qHTS Assay for Inhibitors of the Six1/Eya2 Interaction; AlphaScreen GST-Six1/His-Eya2 binding, biochemical; stronger effect = lower value; actives 0.56% (n = 360,000); AID 651725, 2012; activity change, % (no concentration beside the values); Homeobox protein SIX1 (Homo sapiens) + Protein phosphatase EYA2 (Homo sapiens), …
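AlphaScreen luminescence read after one hour at 37 °C in darkness. Pin-transferred compounds met GST-Six1 and His-Eya2 protein (5X stock 250 nM/500 nM) plus glutathione donor and Ni-chelate acceptor beads (5X, 50 ug/mL).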
hERG WT inh: qHTS for Inhibitors of KCHN2 3.1: Wildtype qHTS; U2OS, BacMam KCNH2, thallium flux FluxOr; stronger effect = lower value; activity change, % at 1.84 µM; actives 0.37% (n = 340,000);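 active = maximum activity change below -70%; inconclusive = maximum activity change between -70% and -50%; inactive = maximum activity change above -50%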
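U2OS cells transduced with wild-type KCNH2 virus are loaded with FluxOr dye for 45 min, and thallium flux is measured in kinetic reads before and after stimulation buffer. Rate constants are normalized to DMSO controls.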
Numbers stand for hits; - = inactive; ? = inconclusive; . = no result given. Shown are actives, neighbours in structure and some others; about 2% of the full set was active somewhere. Cut-off read from the data, not from the text of the source, unless noted: active = activity change below about -65%; inconclusive = mostly about -30% to -63%; inactive = weaker than that.

SMILES	KDM4E inh	CtBP-E1A inh	KCNH2 3.1 block	Six1-Eya2 inh	hERG WT inh
COc1cccc(NC(=O)c2ccnc(N3CCC(C(=O)NCc4ccccc4OC)CC3)c2)c1	.	-	-108.8	-	-
COc1cc2c(-c3cc(F)cc(F)c3)c(-c3ccsc3)oc(=O)c2cc1OC	.	-	-106.1	-	-
CCOc1cc(C(=S)N2CCOCC2)ccc1OS(=O)(=O)c1ccc(C)cc1	.	-	-	-	-
COc1ccc(C(N)c2nccc3cc(OC)c(OC)cc23)cc1OC (stereo unspecified)	.	?	-	-75	-
C=CC[C@@H](CC(=O)NCCO)C(=O)N[C@@H](C)COC(=O)[C@@H](CC=C)Cc1ccc(F)cc1	.	-	-	-	-
Cc1nn(C)c(Cl)c1CN1CCCC(CO)(Cc2ccccc2)C1 (stereo unspecified)	-	-	-85	-	-
CCOc1ccc(C(=O)Nc2cccc(-c3nc4ccccc4[nH]3)c2C)cc1[N+](=O)[O-]	-	-	-78	-	-
N/C(=N\OC(=O)c1ccccc1Cl)c1cccnc1	-	-	-	-	-
COc1ccc(C)cc1NC(=O)CCNS(=O)(=O)c1cccc2nonc12	.	-	-	-	-
Cn1c(N2CCN(C(=O)Nc3ccc(C(F)(F)F)cc3)CC2)nc2ccccc21	-	-	-74.4	-	-82.3
CCOc1ccc(NC(=O)CN2CCN(CC(=O)Nc3ccc(F)cc3)CC2)cc1	-	-	-89	-	-92
O=C(CNC(=O)c1ccco1)N/N=C/c1ccc(O)cc1O	.	.	-	-85.8	-
CCOC(=O)C1=C[C@@H](C(C)(C)C)N(S(=O)(=O)c2ccc(C)cc2)[C@H]1c1ccc(C#N)cc1	.	-	.	-	.
COc1ccc(CCNC(=O)c2cc(S(=O)(=O)N3CCCC3)cn2C)cc1OC	.	-	-	-	-
CN(C)c1ccc(NC(=S)c2ccccn2)cc1	17.8µM	-73.9	-	-88.4	-
O=C(CN1CCCCCC1)Nc1ccc(Oc2ccccc2)cc1	-	-	-96	-	-
Cc1c(C(=O)Nc2cccc(Cl)c2)c2ccccn2c1CCc1ccncc1	?	-	-74	-	-
COc1ccc(Nc2nc(NCc3ccco3)nc(N/N=C/c3ccccc3F)n2)cc1	-	-	-96.6	-	-
CCNC(=O)C1CCCN(C(=O)c2cc(F)cc(F)c2)CC1 (stereo unspecified)	.	-	.	-	.
O=C(Nc1cccc(O)c1)c1cccc(S(=O)(=O)N2CCCCCC2)c1	.	?	-	?	-
CCOc1ccccc1N1CCN(CC(O)COCc2cccs2)CC1 (stereo unspecified)	.	-	-	-	-
Cc1ccc(C(=O)N/C(=C\c2ccc(F)cc2)C(=O)NCCCn2ccnc2)cc1	.	-	-114	-	-95
CSc1ncccc1C(=O)OC(C)C(=O)Nc1cccc(S(=O)(=O)N2CCOCC2)c1 (stereo unspecified)	.	-	-	-	-315.1
CCN(CC)c1ccc(/C=N/NC(=O)c2ccc3nc[nH]c3c2)c(O)c1	?	-75.5	-	?	-
Cc1ccc(C(=O)Nc2nc(-c3ccccn3)cs2)cc1S(=O)(=O)N1CCOCC1	.	-92.5	-	-91.3	-
SMILES	KDM4E inh	CtBP-E1A inh	KCNH2 3.1 block	Six1-Eya2 inh	hERG WT inh
Cc1ccc2cc(CN(Cc3cccs3)Cc3nnnn3CC3CCCO3)c(=O)[nH]c2c1 (stereo unspecified)	-	-	-	-	-
CCOC(=O)C1C(=O)NC(c2ccccc2)=NC1c1ccc(OC)cc1 (stereo unspecified)	-	-	-	-	-
NC(=Nc1ccc(N)cc1)C(N)=Nc1ccc(N)cc1	?	?	-	-65.3	-
Cc1ccccc1NS(=O)(=O)c1ccc(N2CCCC2=O)cc1	-	-	-	-	-
COc1c(O)c(O)cc2c1oc1c3ccccc3oc(=O)c21	16µM	.	.	.	.
Nc1ccc(-c2nc3ccccc3[nH]2)cc1	?	-	-	-	-
COc1ccc(-c2csc3nc(C(C)(C)C)oc(=O)c23)cc1OC	-	.	-	-	-
COc1cc(/C=N/Nc2ncnc3sc4c(c23)CCC4)ccc1O	-	-82.7	-	-67.9	-
Nc1cc(N)c2c(c1)C(=O)c1ccccc1-2	.	?	-198.3	-	-131.4
CCN(CC(=O)Nc1cccc(OC)c1)CC(=O)Nc1ccc(Br)c(C)c1	.	-	-	-	-
COC(=O)C1=C(C(=O)OC)SC(=C2C(=S)C(C)(C)N(C(=O)C(C)C)c3ccccc32)S1	-	-	-	?	-
NS(=O)(=O)c1cc2c(cc1Cl)NC(C1CC3C=CC1C3)NS2(=O)=O (stereo unspecified)	-	-	-	-	-
O=C(NCc1ccccc1)C12CN(Cc3ccccc3)CC1C(c1ccc([N+](=O)[O-])cc1)=NO2 (stereo unspecified)	-	-	-76.7	-	-
O=C(c1ccco1)N1CCCC(c2nc3c(nnn3Cc3cccc(Cl)c3)c(=O)[nH]2)C1 (stereo unspecified)	.	-	-	-	-
Cc1cc(=O)oc2c(O)c(O)ccc12	2.2µM	-	-	-	-
COc1ccc(OCC(=O)c2c[nH]c3ccccc23)cc1	-	-	-	-	-
CCn1cc(/C=C(\NC(=O)c2ccccc2OC)C(=O)NCCN2CCOCC2)c2ccccc21	.	-	-	-	-
Cc1cc(NC(c2cccnc2)c2ccc3cccnc3c2O)no1 (stereo unspecified)	?	-93.4	-	-87.8	-
CCOc1cccc(/C=N/NC(=O)c2cc(C3CC3)[nH]n2)c1O	.	.	-	-86.3	-
CCC(C(=O)Nc1cc(C)on1)c1ccccc1 (stereo unspecified)	-	-	-	-	-
O=C(Nc1nc(-c2ccccn2)cs1)c1cc(S(=O)(=O)N2CCOCC2)ccc1F	.	?	-	-89.7	-
CC(=O)Nc1ccc(S(=O)(=O)/N=C2/NC(=O)/C(=C\c3ccco3)S2)cc1	?	.	-	?	-
O=C(CCCNC(=O)/C(=C/c1ccc(F)cc1)NC(=O)c1ccccc1)OCc1ccccc1	-	-	-	-	-138
COc1cc2nc(=S)n(CCCN3CCOCC3)c(N)c2cc1OC	-	-88	-	-85	-
COC(=O)c1ccc(COc2ccc(/C=C(\C#N)c3nc4ccccc4[nH]3)cc2OC)o1	22.4µM	-	-	-	-
SMILES	KDM4E inh	CtBP-E1A inh	KCNH2 3.1 block	Six1-Eya2 inh	hERG WT inh
N#Cc1cc(Oc2cccc3cccnc23)c(-n2nnc3ccccc32)cc1C#N	32µM	-	-	-	-
O=C(O)c1cccc(NS(=O)(=O)c2ccc(S(=O)(=O)N3CCOCC3)cc2)c1	.	-	-	-	-
Cc1ccc(-c2nn(C)c(=O)c3ccccc23)cc1CNC(=O)NC1CCCCC1	-	-	-165.6	-	-142.4
Cn1cc(CN2CCc3c([nH]c4ccccc34)C2C(C)(C)C)cn1 (stereo unspecified)	?	-	-	-	-
O=C(CNC(=O)c1ccco1)N/N=C/c1cc(Br)ccc1O	.	-85.7	-	-96.5	-
CN1CCN(CCCNC(=O)c2ccc3c(=O)n(CCc4ccccc4)c(=O)[nH]c3c2)CC1	.	-	-	-	-
